# NS1 function inh = influenza NS1 inhibition; Potency, µM (titrated, usually from 46.1 µM), for inactives: at the top dose activity, positive = more growth; hit rate 0.4% among 270,000; calls by dose curve; further: potency means the concentration at half of the fitted maximal effect; actives are rising curves; nearly all actives have a fitted effect of over 50% in size
#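 Recovery from NS1-induced slow growth read by OD600 in budding yeast switched to galactose assay medium (pH 6.0, -URA) at 1:100 dilution. Compound 23 nl per well; the matching strain lacking NS1 serves as control.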
# SARS PLpro yeast = SARS-CoV PLP inhibition in yeast | S. cerevisiae expressing SARS-CoV PLpro, growth rescue | Potency, µM (top dose mostly 32.9 µM), for inactives: at the top dose activity, positive = growth rescue, most hits filed as activators | hit rate 0.19% among 330,000; calls by dose curve; further: potency means the concentration at half of the fitted maximal effect; 0% is about no effect; nearly all actives have a fitted effect of over 55% in size
# Cycloheximide cs = counter-screen for Shiga toxin inhibitors: cycloheximide protein synthesis inhibition; cell reporter, cycloheximide protein synthesis inhibition counterscreen; max response, %; hit rate 12% among 300,000; AID 2314; in the data active means max response mostly above about 13%, no sharp cut-off; inactive means mostly below about 14%; further: read at 38.3 µM for the half of the compounds with a filed dose; 0% is about no effect
# Shiga toxin inh = inhibitors of Shiga toxin in Vero cells; Vero cells, Shiga toxin protein synthesis inhibition reporter; inhibition, % at 38.7 µM; AID 2315; hit rate 9.2% among 290,000; in the data active means inhibition mostly above about 28%, no sharp cut-off; inactive means mostly below about 43%; further: 0% is about no effect
# TbPYK inhibitor = inhibitors of Trypanosoma brucei pyruvate kinase; Potency, µM (doses to about 76.8 µM), inactives show at the top dose activity, negative = inhibition, most hits filed as inhibitors; TbPYK enzyme, Kinase-Glo Plus ATP luminescence, 45 min; Q57TT1; hit rate 0.12% among 410,000; further: potency means the concentration at half of the fitted maximal effect; on the % scale 0 is the no-effect control and ±100 the full control effect; nearly all actives have a fitted effect of over 50% in size
#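 In this concentration-response screen, enzyme-free wells defined baseline while DMSO plates tracked drift. Each reaction combined TbPYK, substrate, compound and 130 uM ADP for 45 min at room temperature. Kinase-Glo Plus luminescence gave the signal.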
# LmPK inh = LmPK (Leishmania mexicana) enzyme inhibition | purified LmPK, Kinase-Glo ATP luminescence, 1 h | AID 1721 | Potency, µM (doses to about 57.5 µM), without a hit: top-dose activity change, negative = inhibition, actives largely listed as inhibitors | hit rate 0.37% among 290,000; further: potency means the concentration at half of the fitted maximal effect; on the % scale 0 is the no-effect control and ±100 the full control effect
# Target sequence (Q27686 whole entry, looked up): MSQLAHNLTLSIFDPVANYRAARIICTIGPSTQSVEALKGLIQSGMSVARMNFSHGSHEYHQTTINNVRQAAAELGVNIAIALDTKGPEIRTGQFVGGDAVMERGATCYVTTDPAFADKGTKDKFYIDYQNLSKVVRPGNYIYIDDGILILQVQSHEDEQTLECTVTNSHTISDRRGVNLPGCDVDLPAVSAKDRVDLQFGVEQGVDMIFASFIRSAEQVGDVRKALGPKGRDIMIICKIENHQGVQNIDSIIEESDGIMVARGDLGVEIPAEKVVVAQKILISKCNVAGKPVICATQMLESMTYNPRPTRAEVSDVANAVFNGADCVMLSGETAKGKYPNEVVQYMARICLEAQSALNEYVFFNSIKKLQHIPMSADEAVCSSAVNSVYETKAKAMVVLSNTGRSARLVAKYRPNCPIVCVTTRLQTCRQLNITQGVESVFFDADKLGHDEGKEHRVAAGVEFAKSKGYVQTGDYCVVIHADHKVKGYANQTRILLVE
#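 Purified LmPK (0.1 nM) with 0.5 mM PEP and 0.1 mM ADP in imidazole buffer pH 7.2 with MgCl2/KCl, 1 h at room temperature. ATP formed was read by luciferase luminescence and normalized to no-enzyme and uninhibited controls.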
# Active calls of the source: *; ? = inconclusive; . = not tested or not shown; [ ] = remark or other dose. The full list was thinned out, with hits kept by preference. Unless noted, the call rests on the fitted dose curve; in most records, active means well fitted curve in the direction sought with a large enough effect; inconclusive means small, poorly fitted or top-dose-only effect, or another doubt; inactive means no such curve, though single readings can be large; an effect the other way counts as inactive or inconclusive.
SMILES,NS1 function inh,SARS PLpro yeast,Cycloheximide cs,Shiga toxin inh,TbPYK inhibitor,LmPK inh
Cc1cccc2c1-c1sc(C(=O)Nc3nccs3)cc1CO2,2%,-19%,66*,118*,-2%,0%
O=C(N/N=C/C=C/c1ccccc1)c1cccnc1,2%,1%,-1,30*,3%,-12%
COc1ccc(N/C=C\C(=O)c2ccc3ccccc3c2)cc1,-4%,5%,29*,24,-11%,4%
COc1ccc2c(c1)O/C(=C\c1sccc1C)C2=O,-3%,10%,24*,123,-2%,-18%
CC(C)C(=O)Nc1cccc(C(=O)Nc2nccs2)c1,-7%,0%,15*,38,-2%,-1%
COc1ccc(/C=N/N2CCN(C)CC2)cc1OC,13%,0%,2,3,-4%,0%
O=C(OCc1csc(Nc2ccccc2)n1)c1ccc(Cl)cc1,-23%,-30%,-1,-4,2%,4%
Cc1ccc(NC(=O)C(=S)NCc2ccco2)cc1,14%,3%,38*,38,-6%,-1%
O=C(Nc1sc2c(c1C(=O)O)CCC2)c1cccs1,-176%,-12%,48*,115*,-17%,?
COc1cccc(NC(=O)C2CCCN(S(=O)(=O)c3cn(C(C)C)cn3)C2)c1 (centres undefined),.,.,.,.,4%,.
CC(C)c1ccc(N2C(=O)N(Cc3ccccc3Cl)c3ccccc3S2(=O)=O)cc1,.,.,.,.,0%,.
Cc1cc(C)n(C(=O)c2cc([N+](=O)[O-])cc([N+](=O)[O-])c2)n1,8%,5%,-4,13,-6%,0%
Cc1nc(Cc2nnc(SC(C)C(=O)Nc3ccccc3)o2)cs1 (centres undefined),.,.,.,.,-7%,.
O=C(O)C(O)(c1ccc(-c2ccccc2)cc1)c1ccc(-c2ccccc2)cc1,6%,.,.,.,.,.
C/C=C/c1ccccc1OCc1ccc(C(=O)O)o1,-15%,-1%,-1,-1,-3%,-1%
O=C(Nc1ccccc1Cl)c1ccc2nc(N3CCOCC3)sc2c1,5%,-1%,11*,19,-12%,-1%
Cc1cc(C)c2nc(N(Cc3cccnc3)C(=O)CCOc3ccccc3)sc2c1,.,.,.,.,-7%[15.4 µM],.
CC(C)=CC(O)C/C(C)=C/COc1ccc2ccc(=O)oc2c1 (centres undefined),9%,-2%,8.6*,38,-6%,0%
COc1ccccc1NC1=C(Cl)C(=O)N(c2ccccc2)C1=O,-3%,-17%,19,1,-1%,6%
N#C/C(=C\c1ccc([N+](=O)[O-])o1)c1nc2ccccc2[nH]1,-28%,-111%,17*,48,-6%,1%
CC(=O)c1cccc(Nc2cc(C)nc3ccccc23)c1,1%,1%,2,11,5%,1%
COc1ccc(NC(=O)c2ccco2)cn1,-1%,0%,11,28,-7%,4%
COCCCNC(=S)N1CCN(c2nc3ccccc3s2)CC1,-12%,0%,14*,21,0%,3%
CC(C)C(=O)O/N=C(\N)c1ccc(Oc2ccc(Cl)cc2)c([N+](=O)[O-])c1,1%,-2%,23*,36*,4%,0%
O=C1c2ccccc2C(Nc2ccccc2)N1Cc1ccc2c(c1)OCO2 (centres undefined),-7%,-8%,8,-9,-6%,9%
SMILES,NS1 function inh,SARS PLpro yeast,Cycloheximide cs,Shiga toxin inh,TbPYK inhibitor,LmPK inh
COc1ccc(Br)cc1C(=O)Nc1ccc(O)cc1,-37%,-8%,17*,41*,0%,-6%
COc1ccc(Cl)cc1NC(=S)NNC(=O)c1cccs1,-3%,0%,23*,43*,-13%,0%
COc1ccc(NC(=O)Nc2ccc(F)c(Cl)c2)cc1,.,-1%,65*,91*,1%,-9%
CC(=O)Nc1ccc(S(=O)(=O)NCc2ccc3c(c2)cc(C)n3C)cc1,11%,-7%,-6,-14,-4%,3%
CN(C(=O)Cn1cc(S(=O)(=O)N2CCN(c3ccccc3F)CC2)c2ccccc2c1=O)c1ccc(Cl)cc1,.,.,.,.,-4%,.
CC(=O)c1ccc(OCCn2cnc3ccccc32)cc1,15%,11%,9,38,-17%,2%
Cc1ccc(-c2nc3ccccc3nc2-c2ccccc2)cc1,-5%,-5%,11,-5,0%,2%
OC(c1ccccc1)(c1nc(-c2cc3ccccc3o2)cs1)C(F)(F)F (centres undefined),.,.,.,.,2%,.
CCOc1ccc(-c2cc3nc(C4CCN(C(=O)OC(C)(C)C)CC4)c(C(=O)Nc4ccc(C)c(F)c4)cn3n2)cc1,.,.,.,.,3%,.
CC(=O)Nc1cccc(NC(=O)c2ccc(Br)cc2)c1,.,-2%,27*,48,-4%,4%
O=C(NNC(=S)Nc1ccc(F)c(Cl)c1)c1ccccc1Br,-1%,-2%,12,43*,-11%,2%
O=C(Nc1cccc(NC(=O)c2ccc3c(c2)OCO3)c1)c1ccccc1,.,-2%,24*,48,-1%,-3%
CSc1ncnc2c1ncn2CCCNCc1cccc2ccccc12,.,.,.,.,2%,.
CCC1CCc2c(sc(NC(=O)c3ccco3)c2C(N)=O)C1 (centres undefined),10%,-29%,30*,96*,-7%,2%
O=C(Nc1ccc2c(c1)OCO2)c1ccc(Cl)s1,-65%,-7%,78*,81*,-15%,-20%
CC(C)(C)CC(C)(C)c1ccc(OCC(=O)Nc2ccc(S(=O)(=O)Nc3ncccn3)cc2)cc1,.,.,.,.,3%,.
CCN1C(=O)C(Cc2nc3ccccc3c(=O)n2-c2ccc(OC)cc2)c2cc(C)ccc21 (centres undefined),.,.,.,.,-6%,.
COc1ccccc1/C=C/C=C(\C#N)C(=O)NC(C)c1ccccc1 (centres undefined),14%,-6%,11*,-2,-1%,2%
CN(C)c1ccc(/C=c2\sc3n(c2=O)CCCN=3)cc1,-36%,-4%,25*,13,-17%,?
CCCC(=O)Nc1ccc(NC(=O)c2ccccc2F)cn1,-6%,-7%,16*,24,-1%,-4%
COc1ccc(OC)c(C(=O)CN2C(=O)N(c3ccc(C)cc3)S(=O)(=O)c3ccccc32)c1,.,.,.,.,-6%,.
Cc1cc(C)cc(OC(C)C(=O)Nc2nonc2-c2ccc(Br)cc2)c1 (centres undefined),.,.,.,.,2%,.
CCOc1cccc(/C=C/c2ccc3cccc(O)c3n2)c1OC,-93%,-2%,52*,93*,3%,2%
CCC(=O)n1nc(-c2ccc(Cl)cc2)nc1SC,-9%,-9%,32*,68*,-22%,-1%
CCOc1ccc2nc(N3C(=O)/C(=C/c4ccccc4)NC3=S)sc2c1,-17%,3%,27*,177*,-5%,-2%
C/C(=N\NC(=O)c1ccc(-c2ccccc2)cc1)c1cccc(N)c1,5%,-3%,10,21,-2%,7%

# Source: PubChem
